Results taken from the supplement of paper PMC10849652.
Of roughly 7,900 targets only a part is listed; those with a hit were picked by preference. About 0.6% of all pairs of compound and target were hits.

compound: CC1=C(C2=C(C=C1)C(=O)C3=CC=CC=C3N2CCCN)C; assay: log2 fold change, soluble protein after heating vs DMSO (PISA); higher = thermal stabilisation; K562 cells, 10 uM, 30 min; active = over 0.2 and 3.5 SD of the protein, either way, in both replicates (recomputed)
Summary of the method: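 K562 cells (2×10^6 cells/mL) were treated with 10 μM compound for 30 min, and aliquots were heated for 3 min over 48°C-58°C. Pooled aliquots were extracted in PBS with 0.5% NP-40 at 4°C, and the supernatant after 21,000xg for 90 min was measured by TMTpro 16plex LC-MS/MS with channel sums equalised. Reported thermal stability, relative to control samples and from duplicates, is a log2 fold change.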

Sequence of UniProt P21283 (P21283 whole entry, looked up): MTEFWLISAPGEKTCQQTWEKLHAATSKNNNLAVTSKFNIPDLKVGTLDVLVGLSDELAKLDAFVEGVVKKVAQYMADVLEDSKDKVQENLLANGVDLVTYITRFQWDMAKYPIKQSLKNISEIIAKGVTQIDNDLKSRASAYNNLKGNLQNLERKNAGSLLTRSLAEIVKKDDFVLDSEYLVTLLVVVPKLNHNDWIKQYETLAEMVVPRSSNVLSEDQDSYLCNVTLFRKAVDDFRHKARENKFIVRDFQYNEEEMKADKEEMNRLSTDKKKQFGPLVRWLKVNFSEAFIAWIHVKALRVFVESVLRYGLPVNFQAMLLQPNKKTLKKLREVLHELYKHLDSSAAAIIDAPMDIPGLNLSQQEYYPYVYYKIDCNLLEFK
Sequence of UniProt P10398 (P10398 whole entry, looked up): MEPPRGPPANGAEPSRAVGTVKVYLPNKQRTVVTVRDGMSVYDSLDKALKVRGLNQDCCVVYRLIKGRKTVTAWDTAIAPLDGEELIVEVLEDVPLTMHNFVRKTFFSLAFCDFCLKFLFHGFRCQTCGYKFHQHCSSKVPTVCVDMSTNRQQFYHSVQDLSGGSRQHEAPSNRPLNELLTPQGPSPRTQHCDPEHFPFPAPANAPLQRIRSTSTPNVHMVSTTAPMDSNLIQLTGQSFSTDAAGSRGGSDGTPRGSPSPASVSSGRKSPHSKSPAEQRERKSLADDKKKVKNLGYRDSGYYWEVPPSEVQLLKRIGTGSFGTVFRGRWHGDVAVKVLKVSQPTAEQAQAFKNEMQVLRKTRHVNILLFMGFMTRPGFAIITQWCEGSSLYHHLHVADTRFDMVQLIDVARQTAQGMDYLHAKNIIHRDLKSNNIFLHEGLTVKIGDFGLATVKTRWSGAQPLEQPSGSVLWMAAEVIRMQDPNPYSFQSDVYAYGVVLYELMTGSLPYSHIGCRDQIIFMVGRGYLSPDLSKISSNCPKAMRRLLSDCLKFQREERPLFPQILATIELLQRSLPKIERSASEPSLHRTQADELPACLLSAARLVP
Sequence of UniProt Q9UJX6 (Q9UJX6 whole entry, looked up): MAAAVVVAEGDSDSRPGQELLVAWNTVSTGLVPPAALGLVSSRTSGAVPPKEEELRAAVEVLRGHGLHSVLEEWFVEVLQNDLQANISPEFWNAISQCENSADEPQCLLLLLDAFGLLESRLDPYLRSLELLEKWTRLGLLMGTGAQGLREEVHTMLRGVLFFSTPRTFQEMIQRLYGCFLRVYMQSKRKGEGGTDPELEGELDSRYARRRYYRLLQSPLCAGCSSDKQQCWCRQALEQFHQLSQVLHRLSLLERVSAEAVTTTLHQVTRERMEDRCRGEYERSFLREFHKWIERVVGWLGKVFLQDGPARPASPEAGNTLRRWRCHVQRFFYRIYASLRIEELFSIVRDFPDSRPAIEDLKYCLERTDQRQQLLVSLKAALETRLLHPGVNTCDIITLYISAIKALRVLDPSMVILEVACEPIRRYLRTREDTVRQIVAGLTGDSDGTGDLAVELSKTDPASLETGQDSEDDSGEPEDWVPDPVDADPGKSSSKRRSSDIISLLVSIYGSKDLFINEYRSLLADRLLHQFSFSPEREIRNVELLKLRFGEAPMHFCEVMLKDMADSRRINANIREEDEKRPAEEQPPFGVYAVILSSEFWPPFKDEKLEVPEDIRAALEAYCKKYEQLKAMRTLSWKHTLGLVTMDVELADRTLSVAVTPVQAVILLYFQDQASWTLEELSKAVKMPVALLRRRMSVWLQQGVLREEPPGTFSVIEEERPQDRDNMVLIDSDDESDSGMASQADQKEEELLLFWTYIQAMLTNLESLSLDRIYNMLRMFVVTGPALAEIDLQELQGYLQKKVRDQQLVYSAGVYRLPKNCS
Sequence of UniProt O60566 (O60566 whole entry, looked up): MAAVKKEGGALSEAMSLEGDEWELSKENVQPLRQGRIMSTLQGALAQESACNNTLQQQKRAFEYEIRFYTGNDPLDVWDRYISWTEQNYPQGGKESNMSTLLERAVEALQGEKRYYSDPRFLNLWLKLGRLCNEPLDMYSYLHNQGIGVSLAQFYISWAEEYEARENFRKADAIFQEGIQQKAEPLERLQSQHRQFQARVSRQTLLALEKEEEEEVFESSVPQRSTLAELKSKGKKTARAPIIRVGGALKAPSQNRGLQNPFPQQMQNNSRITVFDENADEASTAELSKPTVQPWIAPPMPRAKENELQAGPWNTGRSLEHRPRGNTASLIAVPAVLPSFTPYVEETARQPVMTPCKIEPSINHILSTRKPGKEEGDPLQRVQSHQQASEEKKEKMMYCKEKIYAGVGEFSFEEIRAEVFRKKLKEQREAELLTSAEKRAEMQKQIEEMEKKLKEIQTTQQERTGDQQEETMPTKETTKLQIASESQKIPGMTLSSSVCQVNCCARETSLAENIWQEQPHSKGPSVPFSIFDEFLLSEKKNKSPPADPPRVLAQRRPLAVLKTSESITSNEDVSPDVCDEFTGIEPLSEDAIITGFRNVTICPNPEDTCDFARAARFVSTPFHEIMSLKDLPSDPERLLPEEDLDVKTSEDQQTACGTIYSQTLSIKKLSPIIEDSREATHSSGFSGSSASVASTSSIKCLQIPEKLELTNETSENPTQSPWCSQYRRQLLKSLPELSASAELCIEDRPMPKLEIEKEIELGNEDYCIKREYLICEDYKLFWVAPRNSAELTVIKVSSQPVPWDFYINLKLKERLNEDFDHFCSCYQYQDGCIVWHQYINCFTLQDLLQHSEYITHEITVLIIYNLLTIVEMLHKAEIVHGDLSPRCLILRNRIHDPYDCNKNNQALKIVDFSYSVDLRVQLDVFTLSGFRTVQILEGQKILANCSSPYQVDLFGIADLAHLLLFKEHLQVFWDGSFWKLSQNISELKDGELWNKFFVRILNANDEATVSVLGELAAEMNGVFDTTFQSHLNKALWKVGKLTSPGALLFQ
Sequence of UniProt P49189 (P49189 whole entry, looked up): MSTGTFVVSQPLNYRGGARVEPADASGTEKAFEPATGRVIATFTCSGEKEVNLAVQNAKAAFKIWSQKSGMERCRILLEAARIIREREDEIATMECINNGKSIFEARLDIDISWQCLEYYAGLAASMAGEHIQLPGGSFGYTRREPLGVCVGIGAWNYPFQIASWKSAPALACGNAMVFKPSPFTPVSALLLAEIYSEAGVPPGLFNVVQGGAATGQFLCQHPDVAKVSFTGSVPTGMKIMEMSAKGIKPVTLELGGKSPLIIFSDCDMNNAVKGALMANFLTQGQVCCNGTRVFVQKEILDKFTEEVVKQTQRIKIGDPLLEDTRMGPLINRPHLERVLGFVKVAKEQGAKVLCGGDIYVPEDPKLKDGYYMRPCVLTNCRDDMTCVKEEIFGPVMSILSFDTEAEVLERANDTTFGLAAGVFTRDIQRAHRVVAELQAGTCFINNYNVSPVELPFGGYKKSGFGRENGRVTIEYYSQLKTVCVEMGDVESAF
Sequence of UniProt P54886 (P54886 whole entry, looked up): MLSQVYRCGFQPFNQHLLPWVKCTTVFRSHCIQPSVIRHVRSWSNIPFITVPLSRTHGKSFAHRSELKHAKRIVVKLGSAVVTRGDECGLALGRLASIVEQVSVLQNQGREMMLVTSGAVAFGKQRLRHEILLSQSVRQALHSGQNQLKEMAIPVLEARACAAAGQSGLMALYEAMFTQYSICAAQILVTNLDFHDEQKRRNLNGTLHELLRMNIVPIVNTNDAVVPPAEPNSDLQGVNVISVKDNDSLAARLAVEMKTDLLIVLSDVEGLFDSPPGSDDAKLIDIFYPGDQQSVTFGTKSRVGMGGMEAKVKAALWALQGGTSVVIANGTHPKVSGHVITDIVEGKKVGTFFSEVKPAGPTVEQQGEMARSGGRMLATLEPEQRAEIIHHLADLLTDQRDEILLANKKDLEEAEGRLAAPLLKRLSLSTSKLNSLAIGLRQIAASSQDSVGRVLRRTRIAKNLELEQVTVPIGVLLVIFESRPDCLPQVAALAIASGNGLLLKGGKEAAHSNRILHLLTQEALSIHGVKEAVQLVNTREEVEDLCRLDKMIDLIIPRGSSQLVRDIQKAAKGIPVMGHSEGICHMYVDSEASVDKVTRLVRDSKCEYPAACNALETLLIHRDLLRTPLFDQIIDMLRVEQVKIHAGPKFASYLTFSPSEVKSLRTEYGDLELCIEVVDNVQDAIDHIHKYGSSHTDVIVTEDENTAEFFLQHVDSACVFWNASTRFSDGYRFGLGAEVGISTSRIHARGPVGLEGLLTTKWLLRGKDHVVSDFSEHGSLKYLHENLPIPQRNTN
Sequence of UniProt Q7Z3C6 (Q7Z3C6 whole entry, looked up): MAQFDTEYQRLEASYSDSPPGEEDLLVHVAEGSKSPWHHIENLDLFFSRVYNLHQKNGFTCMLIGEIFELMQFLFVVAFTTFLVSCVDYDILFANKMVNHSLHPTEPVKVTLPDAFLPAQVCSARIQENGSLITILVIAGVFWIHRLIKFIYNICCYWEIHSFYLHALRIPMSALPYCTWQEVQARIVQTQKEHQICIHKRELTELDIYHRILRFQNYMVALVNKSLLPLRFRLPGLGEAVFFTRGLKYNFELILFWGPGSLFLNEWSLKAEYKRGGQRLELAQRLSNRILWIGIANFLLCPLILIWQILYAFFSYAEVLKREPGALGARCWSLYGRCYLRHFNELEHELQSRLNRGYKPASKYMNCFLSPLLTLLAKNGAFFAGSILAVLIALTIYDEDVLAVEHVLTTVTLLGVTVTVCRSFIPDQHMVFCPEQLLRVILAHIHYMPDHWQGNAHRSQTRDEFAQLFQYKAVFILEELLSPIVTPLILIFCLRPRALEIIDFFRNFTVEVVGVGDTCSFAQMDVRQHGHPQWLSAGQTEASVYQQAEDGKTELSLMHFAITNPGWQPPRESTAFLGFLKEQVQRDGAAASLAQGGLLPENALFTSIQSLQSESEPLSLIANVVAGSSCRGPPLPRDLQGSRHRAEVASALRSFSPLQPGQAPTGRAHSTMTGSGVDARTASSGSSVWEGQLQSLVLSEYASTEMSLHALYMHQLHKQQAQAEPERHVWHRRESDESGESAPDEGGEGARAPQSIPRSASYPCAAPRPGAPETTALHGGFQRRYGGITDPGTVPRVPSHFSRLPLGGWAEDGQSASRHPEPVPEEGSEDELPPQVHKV

Row | Target | log2 fold change
1 | AHSA1 (UniProt O95433) | 0 (inactive)
2 | AARS2 (UniProt Q5JTZ9) | 0.048 (inactive)
3 | APOB (UniProt P04114) | 0.021 (inactive)
4 | ABCA4 (UniProt P78363) | 0.082 (inactive)
5 | ANAPC2 (UniProt Q9UJX6) | -0.051 (inactive)
6 | ATP12A isoform 2 (UniProt P54707) | 0.086 (inactive)
7 | BRD8 (UniProt Q9H0E9) | -0.019 (inactive)
8 | ATP6V1C1 (UniProt P21283) | -0.037 (inactive)
9 | BMP2K (UniProt Q9NSY1) | -0.009 (inactive)
10 | ALDH9A1 isoform 3 (UniProt P49189) | -0.003 (inactive)
11 | ARFGAP2 (UniProt Q8N6H7) | 0.005 (inactive)
12 | BRAP (UniProt Q7Z569) | 0.263 (active)
13 | AP2S1 (UniProt P53680) | 0.091 (inactive)
14 | AHCYL1 (UniProt O43865) | -0.004 (inactive)
15 | ADAM15 (UniProt Q13444) | 0.033 (inactive)
16 | BUB1B isoform 3 (UniProt O60566) | 0.017 (inactive)
17 | AP2A1 (UniProt O95782) | 0.081 (inactive)
18 | BPHL (UniProt Q86WA6) | -0.244 (inactive)

Row | Target | log2 fold change
19 | ARAF (UniProt P10398) | 0.041 (inactive)
20 | ATAD3B (UniProt Q5T9A4) | 0.024 (inactive)
21 | ATG9A (UniProt Q7Z3C6) | 0.038 (inactive)
22 | AURKA (UniProt O14965) | 0.059 (inactive)
23 | BID isoform 2 (UniProt P55957) | 0.074 (inactive)
24 | ATP9B (UniProt O43861) | 0.003 (inactive)
25 | ARFGEF1 (UniProt Q9Y6D6) | 0.07 (inactive)
26 | ATP6V0A1 isoform 3 (UniProt Q93050) | 0.011 (inactive)
27 | AMD1 (UniProt P17707) | 0.051 (inactive)
28 | ATL2 (UniProt Q8NHH9) | 0.169 (inactive)
29 | ALDH18A1 (UniProt P54886) | 0.184 (inactive)
30 | ACTR1B (UniProt P42025) | -0.013 (inactive)
31 | BZW2 (UniProt Q9Y6E2) | 0.014 (inactive)
32 | ACSL5 isoform 3 (UniProt Q9ULC5) | 0.088 (inactive)
33 | ACSL1 (UniProt P33121) | 0.03 (inactive)
34 | ATIC (UniProt P31939) | 0.064 (inactive)
35 | ADD1 isoform 3 (UniProt P35611) | 0.008 (inactive)
36 | ACAD9 (UniProt Q9H845) | 0.028 (inactive)
